# Assay outcomes deposited in PubChem by The Scripps Research Institute Molecular Screening Center.
# TTR transcr act: increases transthyretin transcription | activation, % at 16.7 µM | 1.3% of 92,000 active | SH-SY5Y TTR promoter Gaussia luciferase, luminescence; 100% = recombinant luciferase protein wells;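 active means activation above the mean of all tested compounds plus 3 SD, cut at about 9.5% in these data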;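 further: cells exposed to compounds for one day before reading; 0% = median of all test compound wells on the plate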
# HuH7 TTR inh: decreases TTR transcription in HuH7 cells in activator counter-screen; shares compounds with TTR transcr act; HuH7 TTR promoter-Gaussia luciferase reporter, luminescence; inhibition, % at 16.7 µM; 4% of 1,100 active;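 active means average inhibition above the solvent-only control wells' mean plus 3 SD, cut at about 15% in these data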;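 further: 0% = cells with DMSO only and 100% = cells with inhibitor control FD; inhibitors lower well luminescence so higher value means more inhibition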
# TTR act confirm: human TTR transcription activation, confirmation; shares compounds with TTR transcr act; SHSY5Y TTR promoter Gaussia luciferase, luminescence; 100% = purified Lucia enzyme wells, no cells; activation, % at 16.7 µM; 1,100 tested, under 10 active;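 active means mean activation above a set limit taken from the earlier primary screen, cut at about 11% in these data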;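 further: 0% = DMSO-treated cells and 100% = recombinant Lucia luciferase without cells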
# The depositor's hits bear a star. The sample as a whole holds a higher share of hits than the screen did.
SMILES,TTR transcr act,others
COC(=O)c1cccc(Cn2ccc3ccc(-c4ccc5ccn(C(=O)C6CC6)c5c4)cc32)c1,2,
CCC[C@H]1[C@@H](NC(=O)C2CCCCC2)CC[C@@]23CCCN2C(=O)CCC[C@@H]13,1,
CCOC(=O)[C@]12CCCC=C1N(CCCOC)C(=O)[C@@H]2CC(=O)NCc1cccc2ccccc12,1,
C/C(=N\NC(=O)c1cccs1)c1cccnc1,9.9*,HuH7 TTR inh=-5;TTR act confirm=0
CC(C)=CCC/C(C)=C/C[C@]12C[C@H](C(=O)O)N(C(=O)OC(C)(C)C)[C@@H]1N(C(=O)OC(C)(C)C)c1ccccc12,-2,
CC(C)CNC(=O)OCc1cn(Cc2cccc(F)c2F)nn1,2,
COc1ccc(Oc2c(Cl)cnn(-c3ccc(C(C)C)c(C)c3)c2=O)cc1,1,
C=CCN1C(=O)[C@H](CC(=O)N2CCC(c3ccccc3)CC2)[C@@]2(C(=O)OCC)CCCC=C12,-2,
COC(=O)c1ccc(Cn2ccc3ccc(-c4ccc5ccn(C(=O)c6ccccc6OC)c5c4)cc32)cc1,2,
CC1CC(C)CN(S(=O)(=O)c2cccc3nsnc23)C1 (stereo not given),-1,
Cc1ccc(-c2cc(C(=O)N/N=C/C=C/c3ccccc3)n[nH]2)s1,13*,HuH7 TTR inh=-32;TTR act confirm=0
CC(C)(C)OC(=O)NCc1cc2c(cc1/C=C/S(=O)(=O)NC1CCCC1)OCO2,2,
COc1ccc(CN(C)CC(=O)Nc2ccccc2C(F)(F)F)cc1,-1,
CN(CCc1ccccc1)C(=O)c1cccc(NC(=O)Cc2cccc(NC(=O)C3CCN(C(=O)C4CCC4)CC3)c2)c1,-2,
CC(C)c1ccc2[nH]c(O)c(N=NC(=S)NCCc3ccccc3)c2c1,12*,HuH7 TTR inh=-8;TTR act confirm=0
COc1ccccc1NS(=O)(=O)c1cc(NC(=O)c2cc(F)c(F)c(F)c2F)ccc1N1CCOCC1,27*,HuH7 TTR inh=9;TTR act confirm=-1
Cc1ccc(NC(=O)C2CCCCC2C(=O)O)cc1C (stereo not given),1,
Cc1ccc(C(=O)Nc2c(N)nc(SCC(=O)Nc3cc(C)on3)[nH]c2=O)cc1,0,
CCCCC(=O)Nc1ccc(NC(=O)CCCC)nc1,0,
O=C(N/C(=C\c1cccs1)C(=O)N1CCOCC1)c1ccco1,-1,
CCCC1CCC2(CC1)CCC2OC(=S)NCc1cccc(OC)c1 (stereo not given),1,
Cc1ccccc1C(=O)c1ccccc1C(=O)c1ccccc1,6,
O=C(Nc1ccc(OC(F)(F)F)cc1)Nc1c(-c2ccc(C(F)(F)F)cc2)nc2ncccn12,7,
S=C(Nc1cccc(Cl)c1)OCCN1CCCC12CCC(c1ccccc1)CC2 (stereo not given),0,
CSC1=NCCN1C(=O)C(C)Oc1ccccc1 (stereo not given),-1,
SMILES,TTR transcr act,others
COc1ccc(Cn2ccc3ccc(-c4ccc5ccn(Cc6cccc(F)c6)c5c4)cc32)cc1,0,
Cc1cc(=O)[nH]c(SCC(=O)Nc2ccc(S(=O)(=O)N3CCCCC3)cc2)n1,13*,HuH7 TTR inh=-2;TTR act confirm=0
COc1cccc(N(C)C(=O)[C@@H](C2CC2)[C@@H](O)c2ccc3ccccc3c2)c1,1,
O=[N+]([O-])c1cccn2cc(-c3ccc(Br)cc3)nc12,11*,HuH7 TTR inh=6;TTR act confirm=-1
CCCC1CCC2(CC1)CCC2OC(=S)Nc1ccc(I)cc1 (stereo not given),0,
OC(CNCCNc1ncccc1C(F)(F)F)Cn1ccc2ccccc21 (stereo not given),-1,
CCOC(=O)N1CCN(C(=O)COC(=O)c2ccc(N(C)C)cc2)CC1,0,
CCOP(=O)(OCC)c1ccc2c(c1)C(=O)c1ccccc1-2,-1,
CCCCOCCCNC(=O)C[C@@H]1C(=O)N(CCc2ccc(Cl)cc2)C2=CCCC[C@]21C(=O)OCC,-1,
C[C@@H]1CCC(=O)N(CC[C@H](N=[N+]=[N-])c2ccccc2)CC1,10*,HuH7 TTR inh=-7;TTR act confirm=1
O=C(c1ccc(COCC(F)(F)F)o1)N1CCCCCC1,-1,
CCC(CO)Oc1cc(NCc2ccc(F)cc2)c2ncn(C(C)C)c2c1 (stereo not given),-4,
S=c1[nH]ncn1/N=C/c1ccccc1,18*,HuH7 TTR inh=-5;TTR act confirm=0
CC(CCc1ccccc1)NC(=O)Cc1ccc(Br)cc1 (stereo not given),0,
Cc1ccc(Cc2c(-c3ccccc3)nc3cc(C)c(Br)c(C)n23)cc1,12*,HuH7 TTR inh=-10;TTR act confirm=0
CN1C2=N[C@H](c3ccccc3Br)CC(=O)N2/C(=C\c2ccccc2)[C@@H]1c1ccccc1,0,
NC(=O)c1oc2ccccc2c1NC(=O)c1nc2ccccc2s1,-1,
Cc1ccccc1CNC1CCC12CCC(c1ccccc1)CC2 (stereo not given),1,
Cc1ccc(N2C(=O)C3CCCN3C2=S)cc1 (stereo not given),0,
C#CCOCCOCCOCCNc1nc(N2CCN(C(=O)[C@H]([C@@H](C)CC)n3cc(CCCCN)nn3)CC2)nc(N2CCN(C(=O)[C@H](Cc3ccc(O)cc3)n3cc(CCO)nn3)CC2)n1,1,
CC(C)(O)[C@H](O)COc1c2ccoc2cc2oc(=O)ccc12,6,
CN(C)CCCNC(=O)c1cc(C(=O)C2CCCCC2)c[nH]1,0,
O=C1CCC[C@H]2C[C@H](NCc3cccs3)CC[C@]23CCCN13,1,
O=C(NCCc1ccccc1)O[C@H]1CC[C@@]23CCCN2C(=O)CCC[C@H]3C1,-1,
Cc1c(C2(O)CCCCC2)[nH]c2cc(C(F)(F)F)ccc12,-8,
SMILES,TTR transcr act,others
COc1ccc(/C=C(\C#N)C(=O)Nc2cc(C)c(Cl)cc2OC)cc1O,12*,HuH7 TTR inh=-4;TTR act confirm=0
O=C(OCc1cn(Cc2ccccc2C(F)(F)F)nn1)N1CCOCC1,3,
Cc1cccc(Cn2cc(COC(=O)Nc3ccc(F)cc3)nn2)c1,-1,
O=C(Cn1cnc2c(nnn2Cc2ccc(F)cc2)c1=O)NCc1ccc(F)cc1,1,
Fc1ccccc1CSc1nnc(-c2cccs2)o1,-1,
COCCNC[C@@]12CO[C@H](c3ccc(Cl)cc3)N1[C@@H](c1ccc(Cl)cc1)SC2,1,
C[C@@H]1CCN(C2CC2)S(=O)(=O)c2c(cccc2N2CC[C@H](N(C)C)C2)O1,1,
Nc1nc(Nc2ccccc2)sc1C(=O)c1ccccc1,-3,
O=C1CCCC2=C1C1(CCCC1)N=C(Nc1nc3cc(Br)ccc3o1)N2,0,
COc1ccc(-c2nc(C)c(C(C)=O)n2O)cc1,0,
Cn1ccs/c1=N\C(=O)Nc1ccccc1,52*,HuH7 TTR inh=-3;TTR act confirm=1
COc1ccc(/C=N/NC(=O)c2cccc(OC(F)(F)C(F)F)c2)c(OC)c1OC,1,
O=C(COC(=O)C1CCN(C(=O)c2ccc(Cl)cc2)CC1)c1ccco1,2,
CC1=C2C3OC(=O)C(C)[C@@H]3CC[C@](C)(O)C2C2C3C4C5(C12)[C@H]1OC(=O)[C@@H](C)C1CC[C@]4(C)O[C@]5(C)[C@@H]3O (stereo not given in full),3,
O=[N+]([O-])c1ccc(N/N=C2/CCCCC2c2ccccn2)cc1 (stereo not given),-1,
Cc1ccccc1-c1cc2c(c3c1ccn3C)C1CCC2C1 (stereo not given),10*,HuH7 TTR inh=-6;TTR act confirm=1
Cc1nc2ccccc2n1-c1ccccc1,0,
COC(=O)[C@]12C[C@H](CC(=O)N3CCN(C(=O)c4ccco4)CC3)C(=O)N(Cc3cccc4ccccc34)C1=C[C@H](C1CCCC1)O[C@@H]2C,-1,
COC(=O)[C@]12C[C@H](CC(=O)N3CCN(C(=O)C4CC4)CC3)C(=O)N(CCC3=CCCCC3)C1=C[C@H](C1CCCC1)O[C@@H]2C,3,
CCOc1ccc(/C=C2/C(=N)N3OC(C)=CC3=NC2=O)cc1OC,9.9*,HuH7 TTR inh=-9;TTR act confirm=0
